# Source: PubChem BioAssay (National Center for Advancing Translational Sciences (NCATS))
# The list is not random: actives were taken first. Their share in the collection is about 3.2%.
# mTORC1 inh = inhibitors of mTORC1 signaling in Tsc2-/- p53-/- MEF cells | Tsc2-/- p53-/- MEF, phospho-rpS6 immunofluorescence/PI, 24 h | Potency, µM (top dose mostly 38.3 µM), hits mostly inhibitors | 44,000 compounds, 0.78% hits | AID 493208; also: nearly all actives have a fitted effect of over 50% in size
#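 Compounds act on Tsc2-/-, p53-/- fibroblasts carrying an empty vector for 24 h before fixation and dual staining for phospho-S6 and DNA (propidium iodide). Values are percentages of cells above a rapamycin-defined pS6/PI threshold.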
# p53null 32C kill = kills p53 null cells at the permissive temperature; Potency, µM (doses to about 46.1 µM), actives largely listed as cytotoxic; 55,000 compounds, 0.62% hits; H1299-neo p53 null cells, ATP luminescence, 24 h, 32C; also: nearly all actives have a fitted effect of over 55% in size
#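 H1299-neo, 600 cells/well; overnight 37C; cpd up to 46 uM, 24 h at 32C; ATPlite luminescence after 20 min RT; normalized to DMSO (0%) and tamoxifen 100 uM (100% kill); Hill-fit AC50.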
# PMP22 txn = PMP22 gene transcription modulation; S16 Pmp22-F2sN Schwann cells, FLuc/NLuc coincidence luminescence, 24 h; Potency, µM (doses to about 57.5 µM), actives largely listed as inhibitors; 43,000 compounds, 2% hits; active = clear falling dose curves in both reporters; inconclusive = both reporters move, but less clearly or upward; inactive = either reporter flat; the % is the NLuc reporter signal
#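 qHTS, 1536-well. Cells seeded, compounds added by pin tool, 24 h 37C. Nano-Glo reagent 1 (lysis/FLuc), 10 min RT, read; Stop&Glo, 10 min RT, read NLuc.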
# p53null 39C tox = selectivity test: cytotoxicity in p53 null cells, nonpermissive temperature | H1299 p53-null (neo) cells, 39C, ATPlite viability, 24 h | Potency, µM (titrated, usually from 46.1 µM), hits mostly cytotoxic | 55,000 compounds, 0.97% hits | AID 904; also: nearly all actives have a fitted effect of over 50% in size
#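 Concentration-response (up to 46 uM) was run for 24 h at the nonpermissive 39C on H1299-p53A138V or H1299-neo cells. ATP content was measured with ATPlite luminescence. AC50 values were Hill-modeled after normalizing between DMSO and 100 uM tamoxifen killing.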
# S16 F2sN tox = toxic to S16 Pmp22-F2sN Schwann cells; Potency, µM (titrated, usually from 57.5 µM), usual class: cytotoxic; 43,000 compounds, 0.48% hits; S16 Pmp22-F2sN Schwann cells viability, CellTiter-Glo, 24 h; AID 1508642; also: nearly all actives have a fitted effect of over 65% in size
#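 Seed 500-1,000 S16 Pmp22-F2sN cells per well in phenol-red-free DMEM with 10% heat-inactivated FBS; pin-add 23 nL compound; incubate 24 h at 37C; add CellTiter-Glo, wait 15 min protected from light; read luminescence.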
# NLuc saturating = NanoLuc enzyme inhibition artifact for PMP22 screen; AID 1508638; 690 compounds, 4% hits; Secreted NLuc enzyme (filtered S16 cell medium), Nano-Glo luminescence; Potency, µM (titrated, usually from 57.5 µM), usual class: inhibitors; shares compounds with PMP22 txn
# NLuc Km counter = NanoLuc inhibition at Km substrate, PMP22 artifact check; shares compounds with PMP22 txn; secreted NLuc enzyme, coelenterazine luminescence, Km conditions; Potency, µM (top dose mostly 57.5 µM), usual class: inhibitors; 690 compounds, 5% hits
# FLuc counter = counter-screen for PMP22 expression modulators: firefly luciferase inhibition | shares compounds with PMP22 txn | purified P. pyralis FLuc, luminescence, 10 min | Potency, µM (doses to about 57.5 µM), usual class: inhibitors | 690 tested, under 10 active | AID 1508640
# Target sequence (P08659 whole entry, looked up): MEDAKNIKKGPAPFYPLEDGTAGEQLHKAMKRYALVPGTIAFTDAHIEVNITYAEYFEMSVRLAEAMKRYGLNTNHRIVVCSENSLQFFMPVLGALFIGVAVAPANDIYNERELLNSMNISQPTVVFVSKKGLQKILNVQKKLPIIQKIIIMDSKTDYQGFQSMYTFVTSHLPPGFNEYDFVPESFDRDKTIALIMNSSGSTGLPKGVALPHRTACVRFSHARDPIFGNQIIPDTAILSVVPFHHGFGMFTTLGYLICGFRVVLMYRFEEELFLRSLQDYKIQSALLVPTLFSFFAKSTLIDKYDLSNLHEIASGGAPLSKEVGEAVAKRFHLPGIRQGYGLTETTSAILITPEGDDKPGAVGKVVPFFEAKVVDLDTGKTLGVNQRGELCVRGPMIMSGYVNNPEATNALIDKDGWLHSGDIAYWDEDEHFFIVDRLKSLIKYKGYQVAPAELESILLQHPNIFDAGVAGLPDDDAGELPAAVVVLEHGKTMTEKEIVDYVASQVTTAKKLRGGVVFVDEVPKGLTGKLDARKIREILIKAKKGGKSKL
# S16 viab conf = confirmation of cytotoxicity in S16 Pmp22-F2sN Schwann cells (luciferase reporters placed in the Pmp22 gene). shares compounds with PMP22 txn. S16 Schwann cells viability, CellTiter-Glo ATP luminescence, 24 h. Potency, µM (highest dose often 57.5 µM), usual class: cytotoxic. 690 compounds, 7% hits
# PMP22 txn conf = PMP22 transcription modulation, confirmatory; shares compounds with PMP22 txn; S16 Schwann cells Pmp22-F2sN, dual luciferase, 24 h; Potency, µM (titrated, usually from 57.5 µM), usual class: inhibitors; 690 compounds, 22% hits; AID 1508646; active = clear falling dose curves in both reporters; inconclusive = both reporters move, but less clearly or upward; inactive = either reporter flat; the % is the FLuc reporter signal
# PMP22 prot conf = rat PMP22 protein level modulation, confirmatory; shares compounds with PMP22 txn; Potency, µM (series often up to 27.9 µM), usual class: inhibitors; 95 tested, under 10 active; S16 Schwann cells Pmp22-HiBiT, luminescence, 48 h; AID 1508647
# Target sequence (P25094 whole entry, looked up): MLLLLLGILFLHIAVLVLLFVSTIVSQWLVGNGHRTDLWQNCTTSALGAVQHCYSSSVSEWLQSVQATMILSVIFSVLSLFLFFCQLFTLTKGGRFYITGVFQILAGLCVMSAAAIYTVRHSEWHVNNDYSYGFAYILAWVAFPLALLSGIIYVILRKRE
# Numbers stand for hits; – = inactive; ? = inconclusive; · = no result shown. Unless noted, calls follow the shape of the dose curve; as a rule, active = well fitted curve in the direction sought with a large enough effect; inconclusive = small, poorly fitted or top-dose-only effect, or another doubt; inactive = no such curve, though single readings can be large; an effect the other way counts as inactive or inconclusive.
SMILES,mTORC1 inh,p53null 32C kill,PMP22 txn,p53null 39C tox,S16 F2sN tox,NLuc saturating,NLuc Km counter,FLuc counter,S16 viab conf,PMP22 txn conf,others
CCCCOc1ccc(C(C)NC(=O)c2cccc(Nc3nc4ccccc4n4nnnc34)c2)cc1 (stereo unspecified),–,–,5.32µM,–,?,–,–,–,27.3µM,10.3µM,
O=C(CCOc1ccccc1)N(Cc1cccnc1)c1nc2ccc(F)cc2s1,–,–,13.4µM,–,25.1µM,?,?,–,–,–,
COC(=O)c1ccc(CSc2nc3c([nH]c4ccccc43)c(=O)n2-c2cccc(Cl)c2)o1,–,–,17.9µM,–,–,?,–,–,?,6.11µM,
CCOc1ccc(-c2csc(/C(C#N)=C/c3ccc(Br)cc3)n2)cc1,–,–,–,–,–,·,·,·,·,·,
O=C(NCc1cccc(Cl)c1)c1cc2c(s1)-c1ccccc1SC2,–,–,–,–,–,·,·,·,·,·,
O=C(COc1ccccc1)N(Cc1cccnc1)c1nc2ccc(F)cc2s1,–,–,–,–,–,·,·,·,·,·,
COc1ccc(C2=C(C)C(=NCCCN3CCN(c4cc(C)ccc4C)CC3)NS2(=O)=O)cc1,–,–,15.2µM,–,–,–,–,–,–,?,
CCCCCS(=O)(=O)c1oc(-c2cccs2)nc1S(=O)(=O)c1ccc(C)cc1,–,–,13.4µM,–,?,–,–,–,?,17.2µM,PMP22 prot conf=–
COc1ccc(-c2noc(CSc3nnc(C)n3-c3ccc(F)cc3)n2)cc1,–,–,?,–,–,?,?,?,–,–,
Cc1oc(-c2ccc(Cl)cc2)nc1CN1CCCC(C(=O)NCc2ccccc2)C1 (stereo unspecified),–,–,18µM,–,–,?,?,–,–,?,
CC(=O)c1ccc(NC(=O)COc2ccccc2-c2nc(C(C)C)no2)cc1,–,–,13µM,–,–,–,–,–,–,–,
Cc1c(Cl)cccc1NC(c1ccc(F)cc1)c1nnc(-c2ccccc2)o1 (stereo unspecified),–,–,–,–,–,·,·,·,·,·,
Cc1cc(-c2ccc(S(=O)(=O)Nc3cccc(Cl)c3C)cc2)on1,–,–,·,–,·,·,·,·,·,·,
COc1cccc(-n2c(SCC(=O)Nc3cccc(Cl)c3)nc3c(oc4ccccc43)c2=O)c1,–,–,–,–,–,·,·,·,·,·,
CCn1c(=O)cc(OCC(=O)N2CCN(c3ccccc3OC)CC2)c2ccccc21,–,–,17µM,–,–,–,–,–,–,–,
COc1ccccc1Nc1ncnc2scc(-c3ccc(F)cc3)c12,–,–,18µM,–,–,–,–,–,–,–,
Cn1c(=O)oc2cc(S(=O)(=O)N3CCCC(C(=O)N4CCN(c5cccc(Cl)c5)CC4)C3)ccc21 (stereo unspecified),–,–,13µM,–,–,–,–,–,–,17µM,PMP22 prot conf=?
Cc1ccc(NC(=O)Cn2c(=O)n(Cc3ccco3)c(=O)c3ccc(C(=O)NC4CCCC4)cc32)c(C)c1,–,–,?,–,–,·,·,·,·,·,
COc1cccc(CNC(=O)c2cccc(-n3c(C)nc4cccnc43)c2)c1OC,–,–,?,–,–,·,·,·,·,·,
COc1cc(C2C(C(=O)OC(C)C)=C(C)N=C3SCCC(=O)N32)ccc1OCc1ccccc1 (stereo unspecified),–,–,20µM,–,–,–,–,–,?,–,
CCOc1ccccc1Nc1sc(C(=O)c2ccccc2)c(N)c1S(=O)(=O)c1ccc(C)cc1,–,–,2.84µM,–,?,–,–,–,–,?,
O=C(CSc1nnc2[nH]c(=O)cc(-c3ccccc3)n12)Nc1ccccc1C(F)(F)F,–,?,–,?,–,·,·,·,·,·,
Cc1nn(C(=O)c2ccccc2)c(C)c1S(=O)(=O)N1CCOCC1,–,–,–,–,–,·,·,·,·,·,
COc1cc(C(=O)CC2(O)C(=O)N(Cc3ccccc3Cl)c3ccccc32)cc(OC)c1OC (stereo unspecified),4.1µM,–,11µM,?,–,–,–,–,–,?,
CCOc1cc(-c2nnc(SCC(=O)NCc3ccccc3)nc2-c2ccc(OC)c(OCC)c2)ccc1OC,–,–,8.9µM,–,–,?,?,–,–,?,
SMILES,mTORC1 inh,p53null 32C kill,PMP22 txn,p53null 39C tox,S16 F2sN tox,NLuc saturating,NLuc Km counter,FLuc counter,S16 viab conf,PMP22 txn conf,others
O=C(NC1CCCCC1)c1ccc(CSc2nc3ccncc3n2Cc2ccccc2)cc1,–,–,–,–,?,·,·,·,·,·,
O=c1cc(-c2ccccc2)n2c(SCc3ccc(Cl)cc3)nnc2[nH]1,–,–,–,–,–,·,·,·,·,·,
COc1ccc(C(=O)c2cn(Cc3ccccc3F)c3ccc(F)cc3c2=O)cc1,–,–,–,–,–,·,·,·,·,·,
CCc1cccc(NS(=O)(=O)c2ccc3c(c2)CC(C)N3C(=O)C2CC2)c1 (stereo unspecified),–,–,?,–,?,·,·,·,·,·,
CCCCn1c(=N)n(CCOc2ccccc2OC)c2ccccc21,11.7µM,–,20µM,?,?,–,–,–,?,?,
Cc1ccc(OCCn2c(=O)cnc3ccccc32)cc1,·,–,·,–,·,·,·,·,·,·,
COCCCn1c(=N)c(C(=O)NC2CCCC2)cc2c(=O)n3cc(C)ccc3nc21,–,–,–,–,–,·,·,·,·,·,
CCOC(=O)c1cc(NC(=O)c2ccccc2)c(=O)n2c1oc1ccc(Cl)cc12,–,–,?,–,?,–,–,–,–,?,
COc1ccc(OCC(=O)NCc2ccc3c(c2)CCN3C(=O)c2cccc(C)c2)cc1,?,–,20µM,–,–,?,–,–,–,?,
